# According to PubChem BioAssay (EPA / NIEHS):
# “And” between values parts separate entries of the source, which are not always exact repeats. Equal values may be shown once. Records with an inconclusive call do not appear. The source made the active and inactive calls. Rule for the calls: active = hit-call score of the fitted dose curve at least 0.9, where 1 is the maximum; inconclusive = response in the unintended direction; inactive = score below 0.9.
# Columns and labels:
# [1] = molecular target: rat CYP2C11, Cyp2c11 (gene 29277) (UniProt P08683); test: NVS_ADME_rCYP2C11: NovaScreen (NVS) CYP450-related Enzyme Activity (ADME) Assay for rat CYP2C11 (AID 2283118)
# In short: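 Screened first at 10 uM in duplicate, hits followed by concentration-response. Recombinant rat enzyme activity monitored by fluorescence 0.33 h post-dosing, normalised to acetonitrile negative control.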
# [2] = tested on: rat CYP2C6, gene 293989; test: NVS_ADME_rCYP2C6: NovaScreen (NVS) CYP450-related Enzyme Activity (ADME) Assay for rat CYP2C6 (AID 2283120)
# In short: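 Compounds first tested in duplicate at 10 uM, hits (e.g. 30% inhibition) re-run in singleton dose series to a 20 uM top concentration. Enzyme activity of recombinant rat CYP2C6 measured via fluorescent substrate turnover after 1 h; acetonitrile baseline.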
# [3] = molecular target: rat CYP2D2, Cyp2d26 (gene 25053) (UniProt P10634); test: NVS_ADME_rCYP2D2: NovaScreen (NVS) CYP450-related Enzyme Activity (ADME) Assay for rat CYP2D2 (AID 2283124)
# In short: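 Single-concentration duplicate testing at 10 uM, followed by concentration-response (top 20 uM) for chemicals passing threshold. Enzyme activity of the recombinant rat isoform measured by fluorescence after 0.75 h, acetonitrile as baseline.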
# [4] = tested on: rat CYP3A1, gene 25642; test: NVS_ADME_rCYP3A1: NovaScreen (NVS) CYP450-related Enzyme Activity (ADME) Assay for rat CYP3A1 (AID 2283126)
# In short: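 Compounds went first at 10 uM duplicate, then to series with 20 uM maximum. Fluorescence from substrate turnover by the recombinant enzyme was measured 0.5 h post-dosing, inhibition scored against acetonitrile vehicle.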
# [5] = molecular target: human Acetylcholinesterase (AChE), ACHE (gene 43) (UniProt P22303); test: NVS_ENZ_hAChE: NovaScreen (NVS) Enzymatic Assay for human Acetylcholinesterase (AChE) (AID 2283129)
# In short: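 Actives from a duplicate single-point screen (25 uM) were followed up in concentration series. Enzyme activity read by absorbance (colorimetric) 0.33 hour after dosing, cell-free, normalized to DMSO, with loss of signal scored.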
# [6] = molecular target: rat CYP3A2, Cyp3a2 (gene 266682) (UniProt P05183); test: NVS_ADME_rCYP3A2: NovaScreen (NVS) CYP450-related Enzyme Activity (ADME) Assay for rat CYP3A2 (AID 2283128)
# In short: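 Fluorescence readout of extracted rat CYP3A2 activity 0.5 h post-dose, acetonitrile as negative control. Single-point testing in duplicate at 10 uM, followed by concentration series to a 20 uM maximum for actives.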
# [7] = molecular target: human AKT serine/threonine Kinase 1 (AKT1), AKT1 (gene 207) (UniProt P31749); test: NVS_ENZ_hAKT1: NovaScreen (NVS) Enzymatic Assay for human AKT serine/threonine Kinase 1 (AKT1) (AID 2283138)
# In short: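 A biochemical assay with recombinant enzyme and specific substrate, read by fluorescence intensity with mobility-shift separation 1 hour after dosing. Actives from 25 uM duplicate screening were titrated up to 50 uM against DMSO baseline.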
# [8] = molecular target: rat CYP2C12, Cyp2c12 (gene 25011) (UniProt P11510); test: NVS_ADME_rCYP2C12: NovaScreen (NVS) CYP450-related Enzyme Activity (ADME) Assay for rat CYP2C12 (AID 2283119)
# In short: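 Fluorescent-substrate turnover by recombinant rat CYP2C12, measured at 0.5 h, normalized to acetonitrile vehicle. Chemicals screened first at a single 10 uM concentration in duplicate, with concentration series for actives.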
# [9] = molecular target: Caspase-3 (Homo sapiens) (UniProt P42574); test: NVS_ENZ_hCASP3: NovaScreen (NVS) Enzymatic Assay for human Caspase 3 (CASP3) (AID 2283139)
# In short: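 Single-concentration screening at 25 uM in duplicate, with concentration-response follow-up to a 50 uM maximum for chemicals passing the threshold. Caspase-3 (human, E. coli-expressed) activity was read as substrate fluorescence after 1 h, with loss of signal relative to DMSO.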
# [10] = molecular target: rat CYP2A2, Cyp2a2 (gene 24895) (UniProt P15149); test: NVS_ADME_rCYP2A2: NovaScreen (NVS) CYP450-related Enzyme Activity (ADME) Assay for rat CYP2A2 (AID 2283116)
# In short: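 Compounds first tested in duplicate at 10 uM, then in singleton concentration series up to 20 uM when over threshold. Activity of the recombinant enzyme read by fluorescence at 0.2 h, normalised to acetonitrile vehicle.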
# [11] = molecular target: human AMP-activated Protein Kinase, alpha 1 (AMPKa1), PRKAA1 (gene 5562) (UniProt Q13131); test: NVS_ENZ_hAMPKa1: NovaScreen (NVS) Enzymatic Assay for human AMP-activated Protein Kinase, alpha 1 (AMPKa1) (AID 2283130)
# In short: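 Compounds were screened in duplicate at 25 uM, and those reaching ~30% inhibition were titrated up to 50 uM. The enzyme was recombinant human AMPKα1, and kinase turnover was read by fluorescence/mobility shift 1 h post-dosing as loss of signal versus DMSO.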
# [12] = molecular target: Caspase-1 (Homo sapiens) (UniProt P29466); test: NVS_ENZ_hCASP1: NovaScreen (NVS) Enzymatic Assay for human Caspase 1 (CASP1) (AID 2283132)
# In short: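 Compounds were first tested in duplicate at 25 uM, with follow-up concentration series up to 50 uM. The bacterially expressed enzyme was read by fluorescence at 1 h post-dosing. Signal loss versus DMSO baseline indicates reduced enzyme activity.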
# [13] = molecular target: human Caspase 10 (CASP10), CASP10 (gene 843) (UniProt Q92851); test: NVS_ENZ_hCASP10: NovaScreen (NVS) Enzymatic Assay for human Caspase 10 (CASP10) (AID 2283133)
# In short: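 Fluorescence-intensity enzyme read-out of E. coli-expressed CASP10 activity, 1 h after compound. Single-point duplicates at 25 uM preceded concentration-response testing (top 50 uM) of hits; inhibition expressed as signal loss versus DMSO.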
# [14] = molecular target: human Acid Phosphatase 1 (ACP1), ACP1 (gene 52) (UniProt P24666); test: NVS_ENZ_hACP1: NovaScreen (NVS) Enzymatic Assay for human Acid Phosphatase 1 (ACP1) (AID 2283136)
# In short: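 Cell-free fluorescence read-out of phosphatase activity, substrate and product separated by mobility shift, taken 1.5 h after compound addition; protein produced in Sf9. Single 25 uM duplicate screen, followed by concentration series for actives, scored as signal loss relative to DMSO.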
# [15] = molecular target: human Caspase 5 (CASP5), CASP5 (gene 838) (UniProt P51878); test: NVS_ENZ_hCASP5: NovaScreen (NVS) Enzymatic Assay for human Caspase 5 (CASP5) (AID 2283137)
# In short: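 Caspase 5 enzyme activity, detected as fluorescence signal loss, is measured in a biochemical format using E. coli-expressed protein. Reading occurs 2 hours post-dosing. Screening runs at 25 uM, with confirmed actives titrated to 50 uM maximum.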
# [16] = molecular target: rat CYP2C13, Cyp2c13 (gene 171521) (UniProt P20814); test: NVS_ADME_rCYP2C13: NovaScreen (NVS) CYP450-related Enzyme Activity (ADME) Assay for rat CYP2C13 (AID 2283121)
# In short: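 Inhibition is read as decreased fluorescent product formation, referenced to acetonitrile vehicle. Cell-free recombinant rat Cyp2c13 reaction ran 0.75 hour; compounds first at 10 uM in duplicate, then concentration series for actives.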
# [17] = molecular target: human Caspase 2 (CASP2), CASP2 (gene 835) (UniProt P42575); test: NVS_ENZ_hCASP2: NovaScreen (NVS) Enzymatic Assay for human Caspase 2 (CASP2) (AID 2283135)
# In short: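 Single-point duplicate testing at 25 uM preceded concentration series topping at 50 uM. Activity of the recombinant E. coli-derived protease was followed by fluorescent substrate cleavage 1 h post-dosing, relative to DMSO.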
# [18] = tested on: rat CYP2B1, gene 24300; test: NVS_ADME_rCYP2B1: NovaScreen (NVS) CYP450-related Enzyme Activity (ADME) Assay for rat CYP2B1 (AID 2283117)
# In short: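 Cell-free fluorescence enzyme assay, recombinant rat CYP2B1, 0.75 h after dosing. Single-concentration duplicates at 10 uM preceded concentration series (max 20 uM) for actives; acetonitrile as negative-control baseline.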
# [19] = molecular target: rat CYP2D1, Cyp2d1 (gene 266684) (UniProt P10633); test: NVS_ADME_rCYP2D1: NovaScreen (NVS) CYP450-related Enzyme Activity (ADME) Assay for rat CYP2D1 (AID 2283122)
# In short: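 Rat CYP2D1 enzyme activity measured by fluorescence intensity in a cell-free format, 0.75 h post-dosing, acetonitrile as negative control. Screening at 10 uM in duplicate, with actives followed in concentration series up to 20 uM.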
# Sequence of rat CYP3A2, Cyp3a2 (gene 266682) (P05183 whole entry, looked up): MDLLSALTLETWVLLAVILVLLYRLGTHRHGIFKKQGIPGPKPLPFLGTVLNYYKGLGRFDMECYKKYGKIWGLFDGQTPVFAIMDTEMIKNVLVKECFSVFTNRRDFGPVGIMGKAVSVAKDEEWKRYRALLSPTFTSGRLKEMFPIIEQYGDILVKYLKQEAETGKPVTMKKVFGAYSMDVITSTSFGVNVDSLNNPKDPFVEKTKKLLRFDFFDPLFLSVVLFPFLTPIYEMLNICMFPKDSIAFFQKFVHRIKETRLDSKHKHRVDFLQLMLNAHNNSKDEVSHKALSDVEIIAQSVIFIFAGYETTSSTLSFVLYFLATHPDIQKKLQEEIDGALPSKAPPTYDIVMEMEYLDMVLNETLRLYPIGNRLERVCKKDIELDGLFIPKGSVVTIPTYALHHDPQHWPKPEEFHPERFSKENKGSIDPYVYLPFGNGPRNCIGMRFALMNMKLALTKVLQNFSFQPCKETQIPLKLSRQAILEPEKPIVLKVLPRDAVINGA
# Sequence of human Acid Phosphatase 1 (ACP1), ACP1 (gene 52) (P24666 whole entry, looked up): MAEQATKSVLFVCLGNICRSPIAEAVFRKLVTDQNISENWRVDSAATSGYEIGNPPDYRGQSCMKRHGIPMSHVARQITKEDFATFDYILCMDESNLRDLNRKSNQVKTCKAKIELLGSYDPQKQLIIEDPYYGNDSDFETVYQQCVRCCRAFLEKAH
# Sequence of rat CYP2C11, Cyp2c11 (gene 29277) (P08683 whole entry, looked up): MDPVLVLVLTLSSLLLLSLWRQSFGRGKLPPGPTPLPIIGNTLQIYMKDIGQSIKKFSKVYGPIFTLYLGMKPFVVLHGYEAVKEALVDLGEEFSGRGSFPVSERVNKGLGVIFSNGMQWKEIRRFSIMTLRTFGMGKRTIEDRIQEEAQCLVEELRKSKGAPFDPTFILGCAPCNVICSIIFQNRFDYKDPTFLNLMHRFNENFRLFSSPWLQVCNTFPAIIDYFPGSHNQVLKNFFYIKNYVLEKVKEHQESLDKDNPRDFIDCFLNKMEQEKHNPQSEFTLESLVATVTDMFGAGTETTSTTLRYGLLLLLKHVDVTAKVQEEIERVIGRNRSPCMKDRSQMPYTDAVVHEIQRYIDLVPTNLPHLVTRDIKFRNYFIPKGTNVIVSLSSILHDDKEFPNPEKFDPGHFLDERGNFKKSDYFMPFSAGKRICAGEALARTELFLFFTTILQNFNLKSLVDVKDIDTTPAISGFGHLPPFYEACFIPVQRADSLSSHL
# Sequence of rat CYP2D2, Cyp2d26 (gene 25053) (P10634 whole entry, looked up, canonical isoform): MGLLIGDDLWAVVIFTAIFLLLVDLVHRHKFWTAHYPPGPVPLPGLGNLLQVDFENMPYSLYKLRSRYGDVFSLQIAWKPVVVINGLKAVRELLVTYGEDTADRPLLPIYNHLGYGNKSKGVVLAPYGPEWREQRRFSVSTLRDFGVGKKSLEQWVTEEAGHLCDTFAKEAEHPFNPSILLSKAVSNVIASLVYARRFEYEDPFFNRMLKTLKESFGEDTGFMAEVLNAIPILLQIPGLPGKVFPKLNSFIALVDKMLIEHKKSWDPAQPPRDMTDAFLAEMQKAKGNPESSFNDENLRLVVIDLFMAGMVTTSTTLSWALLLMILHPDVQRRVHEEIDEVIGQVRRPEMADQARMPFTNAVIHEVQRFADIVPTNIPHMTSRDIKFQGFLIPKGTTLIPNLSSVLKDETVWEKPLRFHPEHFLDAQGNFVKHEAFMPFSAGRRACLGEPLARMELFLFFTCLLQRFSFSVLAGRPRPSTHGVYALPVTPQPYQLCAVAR
# Sequence of human AKT serine/threonine Kinase 1 (AKT1), AKT1 (gene 207) (P31749 whole entry, looked up): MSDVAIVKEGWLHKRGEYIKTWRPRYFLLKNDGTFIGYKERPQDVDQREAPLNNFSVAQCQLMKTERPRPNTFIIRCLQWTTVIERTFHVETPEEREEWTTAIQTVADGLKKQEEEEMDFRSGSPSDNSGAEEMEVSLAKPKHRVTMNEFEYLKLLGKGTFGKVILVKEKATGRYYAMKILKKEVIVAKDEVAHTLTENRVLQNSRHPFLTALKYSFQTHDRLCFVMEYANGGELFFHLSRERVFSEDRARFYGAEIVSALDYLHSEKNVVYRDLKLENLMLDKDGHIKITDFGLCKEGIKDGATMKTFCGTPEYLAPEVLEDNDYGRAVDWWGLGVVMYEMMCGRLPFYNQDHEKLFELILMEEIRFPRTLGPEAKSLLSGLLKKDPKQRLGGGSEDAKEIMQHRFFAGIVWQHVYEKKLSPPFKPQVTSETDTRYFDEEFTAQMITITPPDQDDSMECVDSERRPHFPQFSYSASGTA
# Sequence of human AMP-activated Protein Kinase, alpha 1 (AMPKa1), PRKAA1 (gene 5562) (Q13131 whole entry, looked up): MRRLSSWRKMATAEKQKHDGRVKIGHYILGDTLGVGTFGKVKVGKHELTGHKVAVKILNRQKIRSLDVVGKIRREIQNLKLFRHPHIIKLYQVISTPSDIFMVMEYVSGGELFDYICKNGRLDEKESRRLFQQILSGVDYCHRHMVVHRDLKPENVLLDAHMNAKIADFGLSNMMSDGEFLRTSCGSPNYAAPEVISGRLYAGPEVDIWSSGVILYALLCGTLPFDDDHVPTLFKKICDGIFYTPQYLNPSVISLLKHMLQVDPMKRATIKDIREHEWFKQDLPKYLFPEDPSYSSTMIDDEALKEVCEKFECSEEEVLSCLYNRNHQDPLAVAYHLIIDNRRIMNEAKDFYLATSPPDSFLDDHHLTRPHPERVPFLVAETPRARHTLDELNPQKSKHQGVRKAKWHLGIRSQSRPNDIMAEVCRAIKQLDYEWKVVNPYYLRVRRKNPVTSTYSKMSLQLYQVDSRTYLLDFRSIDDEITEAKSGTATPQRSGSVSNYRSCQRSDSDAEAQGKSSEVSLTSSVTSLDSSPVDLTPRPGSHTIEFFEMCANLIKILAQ
# Sequence of human Caspase 10 (CASP10), CASP10 (gene 843) (Q92851 whole entry, looked up): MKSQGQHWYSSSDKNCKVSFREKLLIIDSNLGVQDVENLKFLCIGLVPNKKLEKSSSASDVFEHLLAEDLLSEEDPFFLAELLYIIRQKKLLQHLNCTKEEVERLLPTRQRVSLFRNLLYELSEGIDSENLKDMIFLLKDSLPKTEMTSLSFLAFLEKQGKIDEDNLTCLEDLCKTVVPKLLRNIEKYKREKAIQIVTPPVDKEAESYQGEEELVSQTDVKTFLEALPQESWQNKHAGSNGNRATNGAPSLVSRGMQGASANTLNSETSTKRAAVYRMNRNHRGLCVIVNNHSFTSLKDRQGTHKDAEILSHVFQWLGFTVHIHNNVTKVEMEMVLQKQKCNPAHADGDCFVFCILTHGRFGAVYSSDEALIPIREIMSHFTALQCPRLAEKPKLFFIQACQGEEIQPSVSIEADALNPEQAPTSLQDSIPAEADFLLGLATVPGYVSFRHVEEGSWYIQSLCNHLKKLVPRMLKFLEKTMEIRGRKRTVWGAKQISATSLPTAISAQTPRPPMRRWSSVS
# Sequence of Caspase-1 (Homo sapiens) (P29466 whole entry, looked up): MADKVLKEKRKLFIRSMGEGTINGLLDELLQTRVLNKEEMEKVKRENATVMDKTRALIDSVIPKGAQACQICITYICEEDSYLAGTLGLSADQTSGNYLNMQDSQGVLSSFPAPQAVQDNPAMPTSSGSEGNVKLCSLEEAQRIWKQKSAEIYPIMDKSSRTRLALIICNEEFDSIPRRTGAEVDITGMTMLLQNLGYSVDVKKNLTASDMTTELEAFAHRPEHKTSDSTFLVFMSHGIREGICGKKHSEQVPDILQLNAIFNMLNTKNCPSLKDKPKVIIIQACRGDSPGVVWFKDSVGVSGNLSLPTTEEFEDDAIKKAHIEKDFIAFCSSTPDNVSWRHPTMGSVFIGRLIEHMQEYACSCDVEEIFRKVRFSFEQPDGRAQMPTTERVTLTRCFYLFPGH
# Sequence of rat CYP2C13, Cyp2c13 (gene 171521) (P20814 whole entry, looked up): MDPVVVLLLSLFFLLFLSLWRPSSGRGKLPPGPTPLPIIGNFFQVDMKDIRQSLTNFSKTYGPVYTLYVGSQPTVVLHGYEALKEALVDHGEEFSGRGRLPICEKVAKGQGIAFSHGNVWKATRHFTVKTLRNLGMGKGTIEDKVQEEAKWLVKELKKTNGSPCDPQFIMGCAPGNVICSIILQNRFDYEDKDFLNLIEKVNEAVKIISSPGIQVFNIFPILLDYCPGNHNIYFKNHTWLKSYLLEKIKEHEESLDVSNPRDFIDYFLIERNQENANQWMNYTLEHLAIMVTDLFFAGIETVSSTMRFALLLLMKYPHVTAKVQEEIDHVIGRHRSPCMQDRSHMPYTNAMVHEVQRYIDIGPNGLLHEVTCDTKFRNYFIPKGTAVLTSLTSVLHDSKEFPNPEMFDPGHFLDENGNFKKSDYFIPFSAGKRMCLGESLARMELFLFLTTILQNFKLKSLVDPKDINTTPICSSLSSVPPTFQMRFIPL
# Sequence of human Caspase 5 (CASP5), CASP5 (gene 838) (P51878 whole entry, looked up): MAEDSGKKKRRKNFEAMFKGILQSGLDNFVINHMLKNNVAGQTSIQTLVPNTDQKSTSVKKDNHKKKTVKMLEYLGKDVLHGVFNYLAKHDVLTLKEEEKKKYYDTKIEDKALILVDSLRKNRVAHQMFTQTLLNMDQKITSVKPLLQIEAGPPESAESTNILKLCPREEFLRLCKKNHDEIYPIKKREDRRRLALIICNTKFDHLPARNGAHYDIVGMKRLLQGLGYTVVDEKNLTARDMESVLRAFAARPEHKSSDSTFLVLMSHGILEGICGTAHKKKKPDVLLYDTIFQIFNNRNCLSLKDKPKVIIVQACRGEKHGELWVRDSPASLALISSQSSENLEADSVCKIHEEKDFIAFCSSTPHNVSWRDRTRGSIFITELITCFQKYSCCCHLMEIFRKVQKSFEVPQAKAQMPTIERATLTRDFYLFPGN
# Sequence of Caspase-3 (Homo sapiens) (P42574 whole entry, looked up): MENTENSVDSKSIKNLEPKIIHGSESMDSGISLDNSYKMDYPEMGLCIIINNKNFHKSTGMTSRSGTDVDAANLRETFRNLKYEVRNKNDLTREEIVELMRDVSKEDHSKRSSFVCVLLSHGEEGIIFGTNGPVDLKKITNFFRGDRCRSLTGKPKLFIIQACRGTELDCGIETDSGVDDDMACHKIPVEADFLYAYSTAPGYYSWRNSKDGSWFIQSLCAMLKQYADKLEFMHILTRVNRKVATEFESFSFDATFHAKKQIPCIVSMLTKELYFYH
compound,measurement,setting,value
CC(C)N(C(=O)COc1nnc(C(F)(F)F)s1)c1ccc(F)cc1,AC50,[1],6.6 µM (active)
same,AC50,[2],7.85 µM (active)
same,AC50,[3],10 µM (active)
same,AC50,[4],7.94 µM (active)
same,AC50,[5],16.5 µM (active)
CNC(=O)CSP(=S)(OC)OC,AC50,[2],4.77 µM (active)
same,AC50,[6],5.06 µM (active)
same,outcome,[7],inactive
O=C1c2ccccc2C(=O)N1SC(Cl)(Cl)Cl,outcome,[8],inactive
same,outcome,[9],inactive
O=S(=O)(O)C(F)(F)C(F)(F)C(F)(F)C(F)(F)C(F)(F)C(F)(F)C(F)(F)C(F)(F)F,outcome,[10],inactive
same,AC50,[1],0.0854 µM (active)
same,outcome,[4],inactive
same,AC50,[11],15.7 µM (active) and 5.63 µM (active)
same,outcome,[12],inactive
same,outcome,[13],inactive
same,AC50,[14],24.7 µM (active)
same,AC50,[15],26.7 µM (active) [middle of 4 runs]
same,AC50,[7],46.7 µM (active)
COC(=O)c1ccccc1CS(=O)(=O)NC(=O)Nc1nc(OC)cc(OC)n1,outcome,[7],inactive
Oc1cc(Cl)ccc1Oc1ccc(Cl)cc1Cl,AC50,[3],10 µM (active)
same,outcome,[11],inactive
same,outcome,[14],inactive
CCC(C)Nc1c([N+](=O)[O-])cc(C(C)(C)C)cc1[N+](=O)[O-] (centres undefined),outcome,[16],inactive
CC1(C)C(C=C(Cl)Cl)C1C(=O)OC(C#N)c1ccc(F)c(Oc2ccccc2)c1 (centres undefined),outcome,[12],inactive
C#CCN1C(=O)COc2cc(F)c(N3C(=O)C4=C(CCCC4)C3=O)cc21,AC50,[16],0.992 µM (active)
same,AC50,[6],5.33 µM (active)
same,outcome,[17],inactive
same,outcome,[14],inactive
CC(C)(C)C(O)/C(=C\c1ccc(Cl)cc1Cl)n1cncn1 (centres undefined),AC50,[10],0.0195 µM (active)
same,AC50,[18],0.0164 µM (active)
same,AC50,[1],0.369 µM (active)
same,AC50,[8],1.25 µM (active)
same,AC50,[16],0.281 µM (active)
same,AC50,[19],0.603 µM (active)
same,AC50,[3],0.837 µM (active)
same,AC50,[4],0.631 µM (active)
same,AC50,[6],0.669 µM (active)
CN1CSC(=S)N(C)C1,AC50,[18],3.9 µM (active)
same,outcome,[12],inactive
C[C@H]1[C@H](c2ccc(Cl)cc2)SC(=O)N1C(=O)NC1CCCCC1,outcome,[9],inactive
CC(C)(C)C(O)C(Oc1ccc(Cl)cc1)n1cncn1 (centres undefined),AC50,[10],0.32 µM (active)
same,AC50,[18],5.58 µM (active)
same,AC50,[1],4.45 µM (active)
same,AC50,[16],1.3 µM (active)
same,AC50,[4],5.65 µM (active)
same,AC50,[6],8.09 µM (active)
same,outcome,[11],inactive
same,outcome,[14],inactive
